Screens (PubChem)
KCNH2 3.1 inh: KCNH2 3.1 (human) potassium channel inhibition. U2OS KCNH2 3.1, thallium flux FluxOr; stronger effect = lower value. activity change, % (tested at about 1.8 µM). 0.95% of 340,000 active. AID 720553;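 active = maximum activity change below -70%; inconclusive = maximum activity change from -70% to -50%; inactive = maximum activity change above -50%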;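 note: thallium influx rate constant from kinetic fluorescence after stimulation buffer; % is set by controls: 0 for no effect and ±100 for the full control effect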
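Normalized rate constant (relative to positive and negative DMSO controls) derived from a 2 min kinetic fluorescence read after stimulation; U2OS cells expressing the 3.1 isoform via virus at 1.77 x 10^8 /mL.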
EPAC1 agonist: activates human EPAC1 exchange factor; O95398; EPAC1 agonist qHTS, biochemical assay; response scale: 100% = response to 6.5 mM cAMP; Potency, µM (doses to about 154 µM), without a hit: at the highest dose activation, hits mostly activators; 0.073% of 360,000 active; AID 720707; note: potency is the fitted concentration of half-maximal effect; nearly all actives have a fitted effect of over 60% in size
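Nucleotide exchange by EPAC1 (100 nM) on Rap1B–BODIPY-GDP (250 nM) in the presence of 50 uM GDP is tracked fluorescently at 480/540 nm over 30 min. Signals are normalized to a 6.5 mM cAMP control.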
EPAC2 antag: antagonists of human EPAC2 | Q8WZA2 | 0.18% of 360,000 active | EPAC2 GEF exchange of Rap1B-BODIPY-GDP, fluorescence | AID 720708 | Potency, µM (series often up to 114 µM), inactives show at the top dose activity, negative = inhibition, most hits filed as inhibitors; note: potency is the fitted concentration of half-maximal effect; % is set by controls: 0 for no effect and ±100 for the full control effect; nearly all actives have a fitted effect of over 45% in size
hERG WT inh: KCNH2 (human, wildtype) channel inhibition | AID 720551 | activity change, % at 1.84 µM | U2OS, BacMam KCNH2, thallium flux FluxOr; stronger effect = lower value | 0.37% of 340,000 active;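 active = maximum activity change below -70%; inconclusive = maximum activity change between -70% and -50%; inactive = maximum activity change above -50%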; note: % is set by controls: 0 for no effect and ±100 for the full control effect
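U2OS cells transduced with wild-type KCNH2 virus are loaded with FluxOr dye for 45 min, and thallium flux is measured in kinetic reads before and after stimulation buffer. Rate constants are normalized to DMSO controls.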
EPAC1 antagonist: blocks human EPAC1 exchange factor; Potency, µM (doses to about 115 µM), for the others: at the top dose activity change, negative = inhibition, usual class: inhibitors; EPAC1 GEF assay, Rap1b-BODIPY-GDP exchange fluorescence; 0.14% of 360,000 active;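 note: potency is the fitted concentration of half-maximal effect; plate controls were vehicle for no effect and positive control for full effect; nearly all actives have a fitted effect of over 50% in size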
EPAC2 agonist: agonists of human EPAC2 (RAPGEF4) | EPAC2 activation, biochemical qHTS; response scale: 100% = 6.5 mM cAMP response | Potency, µM (top dose mostly 154 µM), inactives show at the top dose activation, most hits filed as activators | 0.079% of 360,000 active | AID 720711; note: potency is the fitted concentration of half-maximal effect; nearly all actives have a fitted effect of over 50% in size
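Exchange assay: 100 nM EPAC2 with 250 nM Rap1B-BODIPY-GDP and 50 uM GDP. Fluorescence (ex 480/em 540 nm) read every 5 min for 30 min at room temperature. Data normalized to 6.5 mM cAMP as agonist control.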
Numbers without * were called inactive; ? = inconclusive; nt = no result given; [ ] = another dose, or the depositor's remark. Most compounds without a hit are left out; they make up all but 1.4% or so of the library. Unless noted, calls come from the whole dose curve; as a rule, active = well fitted curve in the direction sought with a large enough effect; inconclusive = small, poorly fitted or top-dose-only effect, or another doubt; inactive = no such curve, though single readings can be large; an effect the other way counts as inactive or inconclusive.

SMILES | KCNH2 3.1 inh | EPAC1 agonist | EPAC2 antag | hERG WT inh | EPAC1 antagonist | EPAC2 agonist
CCOC(=O)c1c(C)nc2sccn12 | -95* | 2% | 13% | 12 | 1% | 1%
COc1ccc(OCC(=O)Nc2c(C(=O)N3CCN(C)CC3)oc3ccccc23)cc1 | 1 | 7% | -10% | 0 | 3% | 5%
COc1ccc(NC(=O)CN2CCN(CC(=O)Nc3ccc4c(c3)OCO4)CC2)cc1 | nt | 3% | 11% | -79* | 15% | 3%
CCc1nnc(NC(=O)CN2CCC(O)(c3ccccc3OC)CC2)s1 | 5 | 0% | 6% | -10 | 4% | 1%
CCCCc1nc(SCCOC)c2c(=O)n(C)c(=O)n(C)c2n1 | 0 | -3% | 18µM* | 6 | -15% | 11%
O=C(Nc1ccc(F)cc1F)c1cc(-c2ccco2)on1 | 12 | 0% | -3% | 6 | -20% | 13%
COc1ccc(Oc2nc(-c3ccccn3)ncc2OC)cc1 | 3 | -7% | -13% | -6 | -26% | 3%
O=C(NNC(=O)c1ccccc1O)c1cccc(Br)c1 | -81* | 2% | 0% | 3 | -14% | 6%
Cc1nn2c(=O)cc(CSCC(=O)Nc3ccccc3F)nc2s1 | -142* | 17% | -2% | -17 | -3% | 11%
c1ccc(CN2CCN(c3nc(NCc4ccco4)c4ccccc4n3)CC2)cc1 | -108* | 17% | -12% | -48 | -22% | -6%
COc1ccc(CCNC(=O)c2ccc(CN3CCC(Cc4ccccc4)CC3)cc2)cc1OC | -93* | 0% | -1% | -23 | -11% | 4%
CCN(CC(=O)NCCc1ccc(S(N)(=O)=O)cc1)Cc1ccccc1 | -74* | -3% | 0% | 8 | ? | 10%
CCN1C(=NCCCOC(C)C)N[C@@H](c2ccccc2)[C@H](C(=O)OC)[C@H]1C | -13 | 6% | -1% | 3 | 0% | 13%
CCc1ccc(CN2CCCC(CNS(=O)(=O)c3ccc(OC)cc3)C2)cc1 (stereo not given) | -71* | 10% | -4% | -26 | 21% | -3%
COc1ccc(S(=O)(=O)N2CCCC2)cc1C(=O)N1CCCCC1 | 2 | 3% | -9% | -14 | -19% | 0%
Cc1ccc(Nc2nc(N)nc(CN3CCN(c4ccccc4)CC3)n2)cc1Cl | -75* | 16% | 8%[57.1 µM] | 13 | -5% | 14%
Cn1c(=O)n(CCO)c(=O)c2c1nc(Br)n2Cc1ccccc1 | 15 | -12% | 2% | -9 | 14% | -1%
COc1ccccc1C1(O)CCN(CC(=O)Nc2nc(-c3ccccc3)cs2)CC1 | -86* | 8% | -2% | 7 | ? | 11%
NC(=O)[C@H]1CC2(CC(c3cccc(NC(=O)COc4ccc(Cl)cc4)c3)=NO2)CN1C(=O)c1ccccc1C(=O)c1ccccc1 (stereo not given in full) | nt | 5% | -15% | nt | -15% | -6%
CC1Sc2ccc(C(=O)OCc3ccccc3Cl)cc2NC1=O (stereo not given) | -21 | 50µM* | 3% | 2 | 0% | 0%
Cc1ccc(NC(=O)c2nc[nH]c2C(=O)N2CCC(C)CC2)cc1 | -134* | -9% | -3% | 2 | -14% | -1%
COCCn1c(-c2ccc3ccccc3c2)nc2c1c(=O)[nH]c(=O)n2CC(C)C | -21 | -7% | 4% | -12 | -4% | 6%
COc1ccc2[nH]c(C(=O)N3CCC(n4nccc4NC(=O)C4CC4)CC3)c(C)c2c1 | 0 | 1% | 0% | -2 | 16% | 1%
O=C(NCc1ccco1)c1cnn2c1NC(c1ccccc1)CC2C(F)(F)F (stereo not given) | 11 | 5% | -5% | -13 | -3% | -2%
CCCCCn1c(=O)[nH]c2cc(C(=O)NCCCN(CC)CC)ccc2c1=O | -84* | 4% | -4% | 5 | -3% | -3%
